This is a sample that favours compounds with a hit; in the whole collection about 7.2% have one here.
Sm TGR block: blocks Schistosoma mansoni thioredoxin glutathione reductase. Q962Y6. purified TGR, DTNB reduction, TNB absorbance 405 nm. Potency, µM (top dose mostly 114 µM), for inactives: at the top dose activity change, negative = inhibition, actives largely listed as inhibitors. actives 3% (n = 360,000); note: nearly all actives have a fitted effect of over 60% in size
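TGR 20 nM + NADPH 100 uM (dispensed conc.), cpd preinc 15 min RT; start with NADPH (500 uM addition) then DTNB (15 mM addition). Kinetic TNB absorbance, 405 nm filter. Four-parameter Hill fit across titration.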
Lassa entry inh: blocks Lassa virus binding to or entry into cells; Lassa virus pseudotype entry inhibition, cell reporter; actives 1.2% (n = 300,000); Potency, µM (top dose mostly 37.9 µM), for inactives: at the highest dose activity change, negative = inhibition, actives largely listed as inhibitors; AID 540256; calls by dose curve; tested in HEK293 cells; note: nearly all actives have a fitted effect of over 50% in size
Marburg entry inh: inhibitors of Marburg virus binding or cell entry. actives 1.8% (n = 300,000). AID 540276. Marburg virus pseudotyped entry inhibition, cell reporter. Potency, µM (top dose mostly 37.8 µM), without a hit: at the top dose activity change, negative = inhibition, hits mostly inhibitors; calls by dose curve; tested in HEK293 cells
HCV inh: HCV inhibition | AID 651820 | Huh7.5.1 HCVcc-Cre infection, luciferase reporter, 44 h | actives 3.4% (n = 340,000) | Potency, µM (doses to about 41.8 µM), for the others: at the top dose activity change, negative = inhibition, hits mostly inhibitors
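A cell-based infection assay in which seeded cells (1,000 per well) receive test compound after 4 h, are inoculated with HCVcc-Cre at approximately 0.5 moi, and are incubated 44 h before luminescence detection.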
FMDV antiviral: blocks foot and mouth disease virus; FMDV antiviral cell-based qHTS; Potency, µM (top dose mostly 57.9 µM), without a hit: top-dose activity change, negative = inhibition, usual class: inhibitors; actives 1.2% (n = 410,000); AID 1159524; calls by dose curve; tested in HEK293T cells; note: read-out not given here; nearly all actives have a fitted effect of over 45% in size
RE007 growth inh: less growth of the S. pombe RE007 Vpr strain | S. pombe RE007 Vpr strain, BacTiter-Glo ATP luminescence, 24 h | Potency, µM (titrated, usually from 92.2 µM), without a hit: top-dose activity change, negative = less growth, actives largely listed as inhibitors | actives 0.21% (n = 360,000) | AID 651644; active = well fitted falling curve with a large enough effect; inconclusive = small, poorly fitted or top-dose-only effect; inactive = no such curve, though single readings can be large or run the other way; note: nearly all actives have a fitted effect of over 50% in size
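Fission yeast strain RE007, carrying one chromosomally integrated HIV-1 vpr copy, was seeded at OD 0.01 in PMG+AL medium with 23 nL pinned compound. After 24 h at 30 °C and 99% humidity, viability was read by BacTiter-Glo luminescence.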
Numbers without * were called inactive; ? = inconclusive; . = no result given; [ ] = remark or other dose. Unless noted, calls come from the whole dose curve; as a rule, active = well fitted curve in the direction sought with a large enough effect; inconclusive = small, poorly fitted or top-dose-only effect, or another doubt; inactive = no such curve, though single readings can be large; an effect the other way counts as inactive or inconclusive. % is set by controls: 0 for no effect and ±100 for the full control effect; potency is the fitted concentration of half-maximal effect.

SMILES	Sm TGR block	Lassa entry inh	Marburg entry inh	HCV inh	FMDV antiviral	RE007 growth inh
N#Cc1ccccc1N/C=C/C(=O)c1ccc(Cl)cc1	.	13µM*	?	?	-25%	5%
COc1cccc(-c2nc(CS(=O)(=O)CC(=O)NCc3ccccc3)c(C)o2)c1	?	-1%	1%	?	-22%	1%
COc1ccccc1NC1=C(NC(C)=O)C(=O)c2ccccc2C1=O	4µM*	.	.	?	6%	-29%
CC(C)Cn1c(N)c(C(=O)COC(=O)c2cccc(Cl)c2)c(=O)n(C)c1=O	11%	?	?	2.2µM*	-22%	3%
Cc1ccc(/C=C2/CNC/C(=C/c3ccc(C)cc3)C2=O)cc1	.	?	?	8.9µM*	?	13%
CC(=O)N(C1=C(Cl)C(=O)c2ccccc2C1=O)C1CCCCC1	0.11µM*	13µM*	?	7.9µM*	?	6.3µM*
CCc1ccccc1NC(=O)CSc1nc2c(oc3ccccc32)c(=O)n1C	3%	.	?	.	2%	.
COc1ccccc1N1CCN(CC(=O)c2ccc(F)cc2)CC1	22µM*	.	.	-9%	37%	-2%
Oc1c(N=NC(=S)Nc2ccccc2F)c2ccccc2n1Cc1ccccc1F	3%	.	.	13µM*	-11%	17%
CCN1C=C(Cc2ccc(F)cc2)C2=C(C1)C(c1ccc(F)cc1)C(C#N)=C(N)O2 (configuration not stated)	?	?	?	-8%	?	-3%
CN(c1ccc(F)cc1)S(=O)(=O)c1ccc(Cl)c(C(=O)NCC2(N3CCOCC3)CCCCC2)c1	.	?	?	11µM*	?	-22%
Cc1c(CC(=O)N2CCCCC2)c(=O)oc2cc3occ(C(C)(C)C)c3cc12	-1%	0%[46.1 µM]	9%[46.1 µM]	.	10%	.
C/C=C/c1ccc(OCC(=O)Nc2cc(S(=O)(=O)N3CCOCC3)ccc2N2CCCC2)c(OC)c1	-11%	?	?	10µM*	1%	0%
CN(CC1CCOCC1)C(=O)CC1C(=O)NCCN1Cc1ccccc1F (configuration not stated)	?	8%	?	1%	-2%	-22%
Cc1cccc(Cn2c(SCc3ccc(C(=O)NCc4cccs4)cc3)nc3ccncc32)c1	-3%	-16%[46.1 µM]	-1%[46.1 µM]	.	-15%	.
Cc1cccc(Nc2nc(N)c([N+](=O)[O-])c(N3CCOCC3)n2)c1	-14%	-2%	5.6µM*	-12%	?	1%
Cc1ccc(S(=O)(=O)NCc2nc3cccnc3n2Cc2ccccc2Cl)c(C)c1	9%	?	.	.	32%	.
Cc1ccc(NC(=O)c2ccccc2)cc1-n1cnnn1	20µM*	-1%[46.1 µM]	0%[46.1 µM]	10%	25%	-5%
Cc1cc(-c2csc(NC(=O)c3ccc(=O)[nH]c3)n2)c(C)n1Cc1ccco1	45µM*	13%[46.1 µM]	-3%[46.1 µM]	-14%	-25%	-15%
CN(C)c1ccc(C(CNS(=O)(=O)c2ccc(F)cc2)N2CCCC2)cc1 (configuration not stated)	27%	?	.	.	-19%	.
COc1ccc(/C=C/C(=O)c2ccccc2)cc1COc1ccc(F)cc1	10%	-36%	?	?	?	-1%
CCOc1ccccc1CNC(=O)CCCn1c(=O)c2cccn2c2cccnc21	-2%	?	.	.	-9%	.
Cc1ccc(S(=O)(=O)N(C)c2ccc(C(=O)Nc3cccc(C)n3)cc2)cc1	-4%	-14%	?	?	25µM*	0%
CC(C)CC1Nc2ncnc(N3CCN(c4ccccn4)CC3)c2N(Cc2ccc(Br)cc2)C1=O (configuration not stated)	-15%	.	.	25µM*	-15%	3%
C=C(C)C[C@@]1(c2ccccc2)Oc2ccccc2C2=NCCN=C21	.	.	-21%[14.2 µM]	.	.	.
SMILES	Sm TGR block	Lassa entry inh	Marburg entry inh	HCV inh	FMDV antiviral	RE007 growth inh
N/C(Cc1ccc(Cl)cc1Cl)=N\OC(=O)c1ccc(Br)o1	-2%	9%[46.1 µM]	2%[46.1 µM]	-4%	-13%	?
CCOC(=O)C1=C(C)Nc2ccccc2N=C1NC(=O)C(c1ccccc1)c1ccccc1	13%	-24%	?	-24%	-21%	4%
Cc1ccc(S(=O)(=O)N[C@H](C(=O)OCC(=O)N2N=C(c3ccc(Cl)cc3)CC2c2ccco2)C(C)C)cc1 (some centres not stated)	-10%	?	?	13µM*	0%	3%
C=CCN1C(=O)NC(=O)/C(=C/c2ccc(N(C)C)c(Br)c2)C1=O	?	7.9µM*	-5%[46.1 µM]	9%	-20%	5%
COc1cc(OC)cc(C(=O)Nc2cccc(C(C)=O)c2)c1	4%	22%	13%	-17%	0%	12%
CCCCNC(=O)/C(=C\c1ccc([N+](=O)[O-])o1)NC(=O)c1ccccc1	45µM*	-12%	?	?	-8%	-26%
CCn1cc(C(=O)NCc2ccc3c(c2)OCO3)c(=O)c2cc(F)c(N3CCN(C(=O)c4ccco4)CC3)cc21	2%	?	?	?	14µM*	4%
Cc1ccc(C(=O)NC(=S)NCc2cccnc2)c(C)c1	45µM*	0%[46.1 µM]	-26%[46.1 µM]	4%	1%	7%
CC(=O)c1ccc(N2CCN(c3ncnc4onc(-c5ccc(Cl)cc5)c34)CC2)cc1	-2%	?	-13%[46.1 µM]	.	-1%	.
CCOC(=O)[C@]12Cc3c(cc(OC)c(OC)c3OC)[C@H]1N(C)C(=O)c1ccccc12	.	.	.	.	-24%	-13%
COc1ccc(NC(=O)CN(C)C(=O)c2cc(-c3ccccc3)nc3ccccc23)cc1	-2%	?	?	-4%	?	22%
COc1ccc(C)cc1NS(=O)(=O)c1c(C(=O)N2CCCCCC2)c(C)n(C)c1C	5.6µM*	6%[46.1 µM]	.	.	61%	.
O=C(O)c1ccc(-c2nc(-c3ccc(Cl)c(Cl)c3)cs2)cc1	?	.	.	11%	0%	-9%
COc1ccccc1N1CCN(/N=C/C=C\c2ccco2)CC1	40µM*	?	?	-15%	-8%	-16%
CC1(C)Cc2c(C#N)c(NCc3ccco3)nc(-c3ccco3)c2CO1	7.9µM*	-20%	-8%	-9%	-22%	-4%
COc1cccc(C(=O)C(C#N)=C(SC)SC)c1	13µM*	.	.	?	28µM*	-8%
OC(CN1CCNCC1)Cn1ccc2ccccc21 (configuration not stated)	-13%	.	.	.	.	.
COc1cc(=O)n2c(c1C(=O)N(C)Cc1cscn1)CCN(C(=O)c1ccc(C)cc1C)CC2	.	.	.	.	3%	.
NCC(O)c1cc(O)c(O)cc1F (configuration not stated)	45µM*	0%	?	23%	-2%	0%[18.4 µM]
Cc1ccccc1Cn1c(O)c(N=NC(=S)Nc2ccccc2F)c2ccccc21	5%	?	?	2.2µM*	-8%	6%
N=C(N)SCc1ccc(Cl)cc1Cl	-4%	?	?	11µM*	?	6%

Screening results deposited in PubChem by National Center for Advancing Translational Sciences (NCATS).
